This is a sample that favours compounds with a hit; in the whole collection about 9.3% have one here.
VACV mCherry inh: vaccinia inhibition (mCherry reporter). Potency, µM (highest dose often 36.5 µM), usual class: inhibitors. Vaccinia virus mCherry reporter infection, fluorescence. 310,000 compounds, 0.63% hits; calls by dose curve; tested in A549 cells; further: nearly all actives have a fitted effect of over 35% in size
HCMV antiviral: inhibitors of human cytomegalovirus; activity change, negative = inhibition, % at 57.5 µM; 410,000 compounds, 4.5% hits; HFF cells, HCMV-luciferase reporter, 72 h; hits give low values; in the data active means activity change below about -60%; inconclusive means no clear call, values can overlap the other calls; inactive means above about -39%
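Inhibition of viral replication was scored as loss of reporter luminescence in HFFs infected with HCMV-luciferase (MOI 1 PFU/cell) for 72 h; compounds tested at 2 doses, normalized to buffer and Salinomycin controls.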
HCV inh: HCV inhibition; Potency, µM (series often up to 41.8 µM), hits mostly inhibitors; AID 651820; 340,000 compounds, 3.4% hits; Huh7.5.1 HCVcc-Cre infection, luciferase reporter, 44 h
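Luciferase read-out (15 sec integration) after a 15 min room-temperature substrate step quantifies HCVcc-Cre infection. Cells, 1,000 per well, had compound added 4 h post-plating, then virus at ~0.5 moi, and were cultured 44 h.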
Sm TGR block: S. mansoni TGR enzyme inhibition; Q962Y6; purified TGR, DTNB reduction, TNB absorbance 405 nm; Potency, µM (series often up to 114 µM), usual class: inhibitors; 360,000 compounds, 3% hits; further: nearly all actives have a fitted effect of over 60% in size
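TGR 20 nM + NADPH 100 uM (dispensed conc.), cpd preinc 15 min RT; start with NADPH (500 uM addition) then DTNB (15 mM addition). Kinetic TNB absorbance, 405 nm filter. Four-parameter Hill fit across titration.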
Vaccinia Venus: inhibitors of vaccinia virus (Venus reporter) | Potency, µM (series often up to 36.5 µM), most hits filed as inhibitors | Vaccinia virus Venus reporter expression, fluorescence | 330,000 compounds, 0.46% hits; calls by dose curve; tested in A549 cells; further: nearly all actives have a fitted effect of over 30% in size
FMDV inh: blocks foot and mouth disease virus; 410,000 compounds, 1.2% hits; Potency, µM (doses to about 57.9 µM), actives largely listed as inhibitors; FMDV antiviral cell-based qHTS; AID 1159524; calls by dose curve; tested in HEK293T cells; further: read-out not given here; nearly all actives have a fitted effect of over 45% in size
A number is an active result; ! = not active in a repeat; [ ] = another dose, or the depositor's remark. Unless noted, the call rests on the fitted dose curve; in most records, active means well fitted curve in the direction sought with a large enough effect; inconclusive means small, poorly fitted or top-dose-only effect, or another doubt; inactive means no such curve, though single readings can be large; an effect the other way counts as inactive or inconclusive.

Results for COc1ccc(Br)cc1CNC(=O)CN1C(=O)c2cccnc2Oc2ccc(C)cc21 ?
VACV mCherry inh: inactive; HCMV antiviral: active; Sm TGR block: inactive; Vaccinia Venus: inconclusive; FMDV inh: inactive

What do the screens show for `Cn1c(=O)c2[nH]c(N=NNc3ccccc3F)nc2n(C)c1=O`?
VACV mCherry inh: inactive[7.34 µM]; HCMV antiviral: inactive; HCV inh: inactive; Sm TGR block: 39.8µM; Vaccinia Venus: inactive[7.34 µM]; FMDV inh: inactive

What do the screens show for `CCN(C(=O)CSc1nc2ccccc2c2nc(CCn3c(C)nc4ccccc43)nn12)c1cccc(C)c1`?
VACV mCherry inh: inactive; HCMV antiviral: inactive; Sm TGR block: inactive; Vaccinia Venus: inactive; FMDV inh: inactive

What do the screens show for `CCNc1nc(NC(C)C)nc(N(C#N)CCOc2ccccc2)n1`?
VACV mCherry inh: inactive; HCMV antiviral: inactive; HCV inh: 22.4µM; Sm TGR block: inactive; Vaccinia Venus: inactive; FMDV inh: inactive

What do the screens show for `Cc1ccc(C)c(C(=O)COC(=O)c2cccc(N3C(=O)c4c(C)nc5ccccc5c4C3=O)c2)c1`?
VACV mCherry inh: inactive; HCMV antiviral: inactive; HCV inh: inactive; Sm TGR block: inactive; Vaccinia Venus: inactive; FMDV inh: inactive

Results for Cc1ccccc1NC(=O)Cn1c(SCC(=O)Nc2ccc(F)cc2)nc2ccccc21 ?
VACV mCherry inh: inactive; HCMV antiviral: -64.4; Sm TGR block: inactive; Vaccinia Venus: inactive; FMDV inh: inactive

Results for O=C(Nc1nc(-c2cccs2)cs1)c1ccc(S(=O)(=O)N2CCCCC2)cc1 ?
VACV mCherry inh: inconclusive; HCMV antiviral: -66.6; HCV inh: 17.8µM; Sm TGR block: inactive; Vaccinia Venus: inconclusive; FMDV inh: 15.8µM

How did Oc1ccc(COCc2ccccc2)c2cccnc12 do in these assays?
VACV mCherry inh: inactive; HCMV antiviral: -99; HCV inh: 5µM; Sm TGR block: 35µM; Vaccinia Venus: inconclusive; FMDV inh: inactive

Results for C[C@@H]1CC=C[C@H]2[C@H]1C(=O)N(Cc1ccccc1)[C@H]2c1ccc(F)c(Br)c1 ?
Sm TGR block: inactive

How did COc1cccc(-c2nnc(SCN3C(=O)c4ccccc4C3=O)n2C)c1 do in these assays?
VACV mCherry inh: inactive; HCMV antiviral: inactive; HCV inh: inactive; Sm TGR block: inactive; Vaccinia Venus: inactive; FMDV inh: inactive

Results for Fc1cccc(NC(=S)Nc2ccc(Br)cc2)c1 ?
VACV mCherry inh: inconclusive; HCMV antiviral: inactive; HCV inh: inactive; Sm TGR block: 20µM; Vaccinia Venus: inactive; FMDV inh: inactive

What do the screens show for `CC(C)(C)c1ccc(C(=O)Nc2onc3c2CCCC3)cc1`?
VACV mCherry inh: inactive; HCMV antiviral: -74.7; Sm TGR block: inactive; Vaccinia Venus: inactive; FMDV inh: inactive

Results for COc1ccc(CCn2c(=N)c(C(=O)NCCN3CCOCC3)cc3c(=O)n4cccc(C)c4nc32)cc1OC ?
HCMV antiviral: -95.3; HCV inh: inconclusive; Sm TGR block: inactive; FMDV inh: inactive

How did NC(=O)C1CCN(C(=O)c2cccc(CN3C(=O)c4ccccc4C3=O)c2)CC1 do in these assays?
VACV mCherry inh: inactive; HCMV antiviral: inactive; HCV inh: inactive; Sm TGR block: inactive; Vaccinia Venus: inactive; FMDV inh: inactive

What do the screens show for `O=C1c2ccccc2C(=O)c2c(NCCCN(CCO)CCO)cccc21`?
VACV mCherry inh: inconclusive; HCMV antiviral: -103; HCV inh: 14µM; Sm TGR block: inactive; Vaccinia Venus: inactive; FMDV inh: inconclusive

Results for CCCNc1nc2c(c(=O)n(C)c(=O)n2C)n1Cc1cccc(C)c1 ?
VACV mCherry inh: inconclusive; HCMV antiviral: -62; HCV inh: inconclusive; Sm TGR block: inactive; Vaccinia Venus: inactive; FMDV inh: inconclusive

Results for CS/C(=C\[N+](=O)[O-])Nc1ccc(Cl)cc1 ?
VACV mCherry inh: inactive; HCMV antiviral: inactive; HCV inh: inactive; Sm TGR block: 0.1µM; Vaccinia Venus: inactive; FMDV inh: inactive

Results for O=C(NCCCN1CCOCC1)c1cc(-c2ccc(Cl)c(Cl)c2)on1 ?
VACV mCherry inh: inactive; HCMV antiviral: inactive; HCV inh: 13µM; Sm TGR block: inactive; Vaccinia Venus: inactive; FMDV inh: inactive

What do the screens show for `COc1ccc(/C=C/C(O)=C2/C(=O)NC3(C)CC2c2ccccc2O3)c(OC)c1OC` (configuration not stated)?
HCMV antiviral: -65.2; HCV inh: inconclusive; Sm TGR block: inactive; FMDV inh: inconclusive

Results for COc1ccc(OC)c(C2=Nn3c(nnc3-c3ccco3)SC2)c1 ?
HCMV antiviral: inactive; HCV inh: inconclusive; Sm TGR block: inactive; FMDV inh: inactive

Results for O=S(=O)(NC1CC1)c1ccc(S(=O)(=O)N2CCCC(c3nc(-c4cccnc4)no3)C2)cc1 (configuration not stated) ?
VACV mCherry inh: inactive; HCMV antiviral: -66; HCV inh: inactive; Sm TGR block: inactive; Vaccinia Venus: inactive; FMDV inh: inconclusive

How did Cc1cc(NN=Cc2ccccn2)nc2c(C)cccc12 do in these assays?
HCMV antiviral: inactive

What do the screens show for `C=CCn1c(O)c(N=NC(=O)C(O)c2ccccc2)c2ccccc21` (configuration not stated)?
HCMV antiviral: inactive; HCV inh: inactive; Sm TGR block: inactive; FMDV inh: inactive

How did C=CCCC(=O)N1C[C@H]2CON(C)[C@H]2C[C@H]1c1ccc(Br)cc1 do in these assays?
VACV mCherry inh: inactive; HCMV antiviral: -101; Vaccinia Venus: inactive; FMDV inh: inactive

Results for CC1CC(C)CN(C(=O)COC(=O)c2cc([N+](=O)[O-])ccc2N2CCOCC2)C1 (configuration not stated) ?
VACV mCherry inh: inactive; HCMV antiviral: inactive; HCV inh: inconclusive; Sm TGR block: inactive; Vaccinia Venus: inactive; FMDV inh: inactive

What do the screens show for `CCOc1ccccc1CNC(=O)c1ccc2c(c1)sc1nc(-c3ccccc3)cn12`?
VACV mCherry inh: inactive; Sm TGR block: inactive; Vaccinia Venus: inactive; FMDV inh: inactive

How did Nc1c2c(nc3sc4c(c13)CCCC4)CCCC2 do in these assays?
VACV mCherry inh: inactive; HCMV antiviral: -72; HCV inh: inconclusive; Vaccinia Venus: inconclusive; FMDV inh: inactive

How did CCN(c1ccccc1)c1cc(NC)[n+](C)c(C)n1 do in these assays?
FMDV inh: inactive

How did Cc1ccc(C(=O)C=CC=Cc2ccccc2)cc1 do in these assays?
VACV mCherry inh: inactive; HCMV antiviral: inactive; Vaccinia Venus: inactive; FMDV inh: inactive

How did NC(Cc1ccc(F)cc1)c1csc(Nc2ncccn2)n1 (configuration not stated) do in these assays?
VACV mCherry inh: 7.1µM; HCMV antiviral: inactive; Vaccinia Venus: 7.9µM; FMDV inh: inactive

Results for C=CCN1c2ccccc2[C@]23C[C@@H](C(=O)OC)N(C(=O)CC(C)C)C2=NC(C(=O)OC)=C(C(=O)OC)[C@H]13 ?
VACV mCherry inh: inactive; HCMV antiviral: inactive; HCV inh: 7.94µM; Sm TGR block: inactive; Vaccinia Venus: inactive; FMDV inh: inactive

Bioassay records as filed in PubChem.
